Laboratory results: PubChem BioAssay
Unmarked numbers belong to inactive results. The rule behind the calls is not given here.

target: Pantothenate synthetase (Mycobacterium tuberculosis (strain ATCC 25618 / H37Rv)) (UniProt P9WIL5); experiment: Coupled enzyme confirmation of inhibitors against recombinant Mtb PanC (AID 375); conditions: coupled enzyme assay; at 10 µM, stronger effect = higher value;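 note: 0% = full reaction with vehicle and 100% = no enzyme background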
Sequence (P9WIL5 whole entry, looked up): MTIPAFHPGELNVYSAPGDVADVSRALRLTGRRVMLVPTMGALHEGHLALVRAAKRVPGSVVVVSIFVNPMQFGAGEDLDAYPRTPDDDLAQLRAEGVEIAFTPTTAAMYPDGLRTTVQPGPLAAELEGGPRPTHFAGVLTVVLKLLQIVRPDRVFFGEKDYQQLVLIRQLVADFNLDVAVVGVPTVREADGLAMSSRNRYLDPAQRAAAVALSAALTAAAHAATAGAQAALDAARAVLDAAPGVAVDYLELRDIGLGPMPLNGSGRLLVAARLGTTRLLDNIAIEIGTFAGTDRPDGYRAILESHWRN

| Structure (SMILES) | inhibition |
| --- | --- |
| CCOC(=O)CC(=O)Nc1c(C)cc(C)cc1C | 4% |
| CC1Cc2nc(SCC(=O)Nc3ccc4c(c3)OCO4)n(-c3ccc(F)cc3)c(=O)c2S1 (centres undefined) | 0% |
| CCOCCn1c(CN2CCN(c3cccc(Cl)c3)CC2)nc2c1c(=O)n(C)c(=O)n2C | 4% |
| CC(=O)NCc1ccc(C(=O)CSc2nnc(-c3ccncc3)n2Cc2ccccc2)o1 | 16% |
